Many of the other results were omitted from the sample, so hits are more common in it than they were.
Pf Dd2 growth – qHTS Primary assay for Inhibitors of Plasmodium falciparum Dd2 growth in vitro; Potency, µM (series often up to 28.9 µM), usual class: inhibitors; AID 1347417, 2020; P. falciparum Dd2 growth, SYBR Green, 72 h; actives 4.3% (n = 120,000); active = well fitted inhibition curve with a large enough effect; note: nearly all actives have a fitted effect of over 65% in size
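Infected erythrocytes (Dd2, 0.3% parasitemia, 2.5% hematocrit final) are added to compound in RPMI-1640/Albumax II medium, grown 72 h at 37C in low oxygen, then lysed with saponin/Triton-X containing SYBR Green and read by fluorescence.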
Of the large screens only hits and unclear results are named; the others gave an inactive call.

COc1ccc(CC(=O)NCc2ccc3c(c2)CCN3C(=O)c2cccc(C)c2)cc1	none
Cc1cccc(-c2noc([C@@H]3Cc4nc[nH]c4CN3C(=O)c3ccc(F)cc3)n2)c1	none
O=C(Nc1ccccc1F)C1c2ccccc2C(=O)N(Cc2ccccc2)C12CCCC2 (stereo not given)	Pf Dd2 growth 11.2µM
O=C(c1ccc(-c2ncc3cnc(C4=CCOCC4)cn23)cc1)N1CCc2ccccc2C1	none
Cc1cnc(CC2CCN(C(=O)NC(C)(C)C)CC2)n1Cc1ccc(F)cc1	none
COc1ccc(C(=O)NCCn2cc(SCC(=O)Nc3ccc(C)cc3)c3ccccc32)cc1	none
O=C1NCc2ccccc2CC12CCN(Cc1cnc3ccccc3c1)C2 (stereo not given)	none
O=C(c1ccc(=O)[nH]n1)N1C[C@H]2OC(=O)N(CCCN3CCOCC3)[C@H]2C1	none
COc1ccc(NC(=O)c2ccc3c(c2)N(Cc2cccc(Cl)c2)C(=O)c2ccccc2S3=O)cc1Cl (stereo not given)	Pf Dd2 growth 3.2µM
O=C(CC[C@H]1NC(=O)c2ccccc2NC1=O)Nc1nc(-c2ccncc2)cs1	none
O=C(O)c1cccc2c1CCN2C(=O)Nc1ccc(F)cc1	none
COCCCNC(=O)C1COC2(CCC(C)CC2)N1C(=O)c1ccccc1F (stereo not given)	none
CC(C)CN1CCCC(COc2ccccc2C(=O)NC2CC2)C1 (stereo not given)	none

Source: PubChem
